# Screening data (PubChem BioAssay)
# HCMV inh: human cytomegalovirus inhibition | HFF cells, HCMV-luciferase reporter, 72 h; hits give low values | activity change, negative = inhibition, % at 57.5 µM | 4.5% of 410,000 active | AID 1259415; in the data active = activity change below about -60%; inconclusive = no clear call, values can overlap the other calls; inactive = above about -39%
#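 Screen run at 2 compound doses on HFFs infected with reporter HCMV, MOI 1 PFU/cell. Luciferase activity from cell lysates at 72 h post infection gave inhibition relative to buffer-only and Salinomycin wells.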
# FMDV inh: foot and mouth disease virus antiviral activity; FMDV antiviral cell-based qHTS; Potency, µM (titrated, usually from 57.9 µM), most hits filed as inhibitors; 1.2% of 410,000 active; calls by dose curve; tested in HEK293T cells; also: read-out not given here; nearly all actives have a fitted effect of over 45% in size
# LASV entry inh: Lassa virus entry inhibition; Lassa virus pseudotype entry inhibition, cell reporter; 1.2% of 300,000 active; Potency, µM (doses to about 37.9 µM), hits mostly inhibitors; calls by dose curve; tested in HEK293 cells; also: nearly all actives have a fitted effect of over 50% in size
# HCV inh: HCV inhibition. Huh7.5.1 HCVcc-Cre infection, luciferase reporter, 44 h. Potency, µM (series often up to 41.8 µM), actives largely listed as inhibitors. 3.4% of 340,000 active. AID 651820; active = well fitted inhibition curve with a large enough effect; inconclusive = small, poorly fitted or top-dose-only effect, or another doubt; inactive = no such curve, though single readings can be large or run the other way
#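 Compounds are dispensed onto cells plated 4 h earlier at 1,000 per well, with HCVcc-Cre virus (about 0.5 moi) added next. Following 44 h of culture, luminescent signal is measured for 15 sec after 15 min with substrate at room temperature.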
# Marburg entry inh: inhibitors of Marburg virus binding or cell entry | Marburg virus pseudotyped entry inhibition, cell reporter | Potency, µM (series often up to 37.8 µM), actives largely listed as inhibitors | 1.8% of 300,000 active | AID 540276; calls by dose curve; tested in HEK293 cells
# Numbers stand for hits; . = inactive; ? = inconclusive; / = no result given; ! = a repeat was not active. The list is not random: actives were taken first. Their share in the collection is about 7.9%.
SMILES,HCMV inh,FMDV inh,LASV entry inh,HCV inh,Marburg entry inh
COc1ccc(Cl)cc1N1CC(C(=O)Nc2nccs2)CC1=O (stereo unspecified),-67.4,.,?,?,?
COC(=O)c1ccc(CNC(=O)c2ccc(S(=O)(=O)N(C)c3ccccc3OC)cc2)cc1,.,.,/,8.9µM,/
C=CCn1c(SCC(=O)Nc2sccc2C(N)=O)nc2sc(CC)cc2c1=O,-78,25µM,?,11µM,13µM
Cc1cc(C)c2c(CC(=O)N(Cc3ccc(Cl)cc3)Cc3ccco3)coc2c1,.,?,.,/,?
COc1cc2c(C(=O)N3CCN(C)CC3)c(C)n(C)c2cc1Br,.,.,.,.,.
CCOC(=O)N1CCN(C(=O)CSCC(=O)Nc2nc(-c3ccc(C)cc3)cs2)CC1,.,.,/,11.2µM,/
CCOc1ccccc1-c1nc(CN2CCCN(C(=O)c3ccco3)CC2)c(C)o1,-101.4,.,.,/,.
COCCNCCCCOc1c(Cl)cc(C)cc1Br,.,.,.,11µM,?
CCOP(=O)(CCP(=O)(OCC)OCC)OCC.C[CH2][Sn]([Cl])([Cl])[CH2]C,-101.0,2.82µM,12.6µM,1.58µM,?
Nc1ncnc2c1ncn2[C@@H]1O[C@H](CNCc2c(OCc3ccccc3F)ccc3ccccc23)[C@@H](O)[C@H]1O,?,.,/,?,/
CC1CCN(c2nc3ccc(C(=O)NCc4ccc(Cl)cc4)cc3s2)CC1,.,.,.,/,.
Cc1cccc2c(N3CCCC3)nc(CNS(=O)(=O)c3ccc4ccccc4c3)nc12,/,.,/,/,/
COc1ccc2c(c1)C(C)=CC(C)(C)N2S(=O)(=O)c1ccc(C)cc1,-85.9,?,?,.,?
COCc1ccc(O)c2ncccc12,-94.1,.,?,5.62µM,?
CC(C)OC(=O)n1c(=S)oc2ccccc21,.,/,.,.,?
Cc1ccc(C(=O)N/N=C/c2c(O)ccc3ccccc23)cn1,-97,.,/,4.5µM,/
Nc1ncnc2occ(-c3ccc(NC(=O)Nc4cc(C(F)(F)F)ccc4F)cc3)c12,/,/,16µM,/,/
CCNC1CCC(Nc2ccnc3cc(Cl)ccc23)CC1 (stereo unspecified),.,.,?,12.6µM,?
COc1ccccc1N(C)S(=O)(=O)c1ccc(C(=O)Nc2ccc3nc(C)sc3c2)cc1,-85,25µM,?,?,?
CCOc1ccc(NC(=O)Nc2c[nH]c(=O)[nH]c2=O)cc1,.,.,.,/,.
Cc1c(C(=O)NCc2ccc3c(c2)OCO3)sc2nc(-c3ccccc3)cn12,.,.,/,.,/
COc1ccc(OC)c(NS(=O)(=O)c2ccc(NC(=O)c3ccc(NS(C)(=O)=O)cc3)cc2)c1,-82.7,.,.,?,?
N/C(=N\OC(=O)c1cccc(Br)c1)c1ccccc1,.,.,.,11.2µM,?
COc1ccc(S(=O)(=O)N2CCOCC2)cc1NC(=O)c1ccncc1,.,.,/,.,/
Cc1ccccc1/C=N/Nc1ccnc2cc(Cl)ccc12,-69.4,?,?,?,?
SMILES,HCMV inh,FMDV inh,LASV entry inh,HCV inh,Marburg entry inh
CC(C)NC(=O)/C(C#N)=C/c1cccc(NC(=O)c2ccccc2Cl)c1,.,14.1µM,.,.,?
COc1ccc(-n2c(-c3ccc(C)cc3)nc3ccccc3c2=O)cc1,?,.,.,.,.
O=C1c2cccc(OCC(=O)N3CCCc4ccccc43)c2CCN1Cc1ccc(Br)cc1,?,?,20.6µM,?,?
S=C(NCC1CCCO1)N1CCN(c2nc(-c3ccc(Cl)cc3)cs2)CC1 (stereo unspecified),-63.2,15.8µM,?,?,?
COCCNC(=S)N1CCN(c2nc(-c3ccccc3)cs2)CC1,?,.,/,.,/
Nc1ccc2nc(-c3ccc(O)cc3)sc2c1,.,?,?,/,/
CC(C)[C@H](NC(=O)c1ccccc1)C(=O)OCC(=O)c1c(N)n(C)c(=O)n(C)c1=O,.,.,/,.,/
Cn1c(=O)oc2cc(S(=O)(=O)Nc3ccc4c(c3)OCCO4)ccc21,-90.9,.,.,.,.
CS(=O)(=O)c1ccc(-c2nc(-c3ccc(F)cc3)c(-c3ccncc3)[nH]2)cc1,/,.,/,/,/
COc1cccc(OCc2cc(C(=O)N(C)CCOc3ccc(C)cc3)no2)c1,.,.,/,11.2µM,/
O=C(NCc1ccc(F)cc1)C(=O)NCC(c1cccs1)S(=O)(=O)c1cccs1 (stereo unspecified),.,?,.,/,/
O=C(N/N=C/c1c(O)ccc2ccccc12)c1ccc(Br)o1,-99,.,?,3.5µM,?
CN(C)c1ccc(CNC2CC(C)(C)NC(C)(C)C2)cc1,.,.,11.6µM,?,?
Cc1nccc2c1[nH]c1ccc(Br)cc12,.,.,/,3.98µM,/
O=C(NN=Cc1ccc(N(CCCl)CCCl)cc1Cl)c1cccnc1,.,.,?,?,1.6µM
CCOc1ccc(OCC(=O)OCC(=O)NCC2CCCO2)cc1 (stereo unspecified),.,.,.,.,?
Cc1cc(OCC(=O)N2CCC(c3nc4ccccc4s3)CC2)ccc1Cl,.,?,.,/,.
CN(C)c1cccc(C(=O)OCc2cc(=O)oc3cc(O)ccc23)c1,.,.,?,?,?
Cc1ccc(/C=C2\SC(=S)N(/N=C/c3cc([N+](=O)[O-])ccc3O)C2=O)o1,/,.,.,.,.
Cn1c(=O)c(-c2ccc(F)cc2)nc2cnc(N3CCOCC3)nc21,/,.,/,/,/
CCN1/C(=C/c2cccc[n+]2C)Sc2ccc(OC)cc21,-93.6,?,/,3.55µM,.
COC(=O)C1=C(c2ccc(S(C)(=O)=O)cc2)C[C@@H]2CC[C@H]1N2C(=O)NCc1ccc(F)cc1,-63,.,/,?,/
COc1cccc(NC(=O)c2sc3ncn(CC(=O)N4CCN(c5ccccn5)CC4)c(=O)c3c2C)c1,.,.,/,.,/
COc1cccc(C2CC(=O)Nc3cc4c(cc32)OCCO4)c1OC(C)C (stereo unspecified),.,?,/,.,/
COC(=O)c1nnn(-c2ccccc2)c1N,.,.,.,?,?
SMILES,HCMV inh,FMDV inh,LASV entry inh,HCV inh,Marburg entry inh
COc1ccc(C)cc1/C=C/C(=O)N1CCN(S(=O)(=O)c2cccs2)CC1,.,?,/,/,/
COc1ccc(CC(C)NCCC(c2ccccc2)c2ccccc2)cc1 (stereo unspecified),.,.,/,?,/
Cc1c(C)c(C)c(S(=O)(=O)NCCC(=O)N2CCN(Cc3ccc(C#N)cc3)CC2)c(C)c1C,.,.,/,13µM,/
COc1ccc(NC(=O)c2ccccc2-c2ccc(C(F)(F)F)cc2)cc1S(=O)(=O)N1CCOCC1,-67.3,.,?,.,.
COc1cc2c(C(=O)N3CCOCC3)c(CSc3ccccc3)n(C)c2cc1Br,.,?,?,10µM,?
COC(=O)C1=C(c2ccc(OC(F)(F)F)cc2)C[C@@H]2CC[C@H]1N2C(=O)NCc1ccc(F)cc1,.,.,/,?,/
O=S(=O)(c1cc(Br)ccc1Br)N1CCC(c2noc3ccccc23)CC1,.,/,/,/,/
Cn1c(=O)c2c(ncn2CC(=O)OCC(=O)NCc2ccc(F)cc2)n(C)c1=O,-64.9,.,/,/,/
O=C(Nc1ccc([N+](=O)[O-])cc1)c1ccc(Cn2cc([N+](=O)[O-])cn2)cc1,-67.6,?,/,?,/
O=C(CSc1ncn[nH]1)N1N=C2/C(=C/c3ccccc3)CCCC2C1c1ccccc1 (stereo unspecified),-90.2,.,/,.,.
